Test [1] can be described thus: ATG_PXRE_CIS: Attagene CIS-FACTORIAL HepG2 Assay for human Pregnane X Receptor Element (PXRE) (AID 2282957). Conditions: HepG2 Attagene CIS-FACTORIAL PXRE reporter, mRNA; actives raise or lower the signal. The essentials: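 Cis-element reporter mRNA in human hepatoma HepG2 cells is measured 24 h post-dosing by RT-PCR, primer-extension labeling and capillary electrophoresis; gain or loss of signal is fitted relative to DMSO.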

Test [2] can be described thus: ATG_PPRE_CIS: Attagene CIS-FACTORIAL HepG2 Assay for human Peroxisome Proliferator-activated Response Element (PPRE) (AID 2282958). Conditions: HepG2 PPRE cis-element reporter, Attagene transcription factor profiling; actives raise or lower the signal. The essentials: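 HepG2 cells transiently transfected with multiplexed cis-element reporter units measure endogenous transcription factor activity. After 24 h compound exposure, reporter mRNA is quantified by RT-PCR, 6-FAM labeling, HpaI digestion and capillary electrophoresis; bidirectional fits are made against DMSO baseline.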

Test [3] is described as follows: ATG_RORE_CIS: Attagene CIS-FACTORIAL HepG2 Assay for human RAR-related Orphan Receptor Element (RORE) (AID 2282959). To be noted: HepG2 Attagene cis-factorial RORE reporter, mRNA; actives raise or lower the signal. In short, it runs like this:
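HepG2 cells transiently transfected with multiple cis-element reporter transcription units, exposed to chemical for 24 h. Reporter mRNA quantified by RT-PCR, 6-FAM primer-extension labeling, HpaI digestion and capillary electrophoresis; bidirectional fit versus DMSO baseline.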

Test [4] in a line: ATG_Sox_CIS: Attagene CIS-FACTORIAL HepG2 Assay for human SRY-box transcription factor (SOX) (AID 2282960). Conditions: HepG2 Attagene cis-factorial SOX reporter, mRNA; actives raise or lower the signal. The essentials: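 HepG2 cells transiently transfected with cis-element-driven multiple reporter transcription units, dosed 24 h; reporter mRNA measured by RT-PCR, FAM labelling, HpaI digestion and capillary electrophoresis. Bidirectional fit versus DMSO baseline.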

Test [5] in a line: ATG_SREBP_CIS: Attagene CIS-FACTORIAL HepG2 Assay for human Sterol Regulatory Element Binding (SREBP) (AID 2282962). Conditions: HepG2 Attagene cis-factorial SREBP reporter, mRNA; actives raise or lower the signal. The essentials:
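Transfected HepG2 (cis-regulated reporter library, endogenous TFs) → compound 24 h → total RNA → oligo(dT) RT → reporter-specific PCR → FAM primer extension, HpaI cut → CE fluorescence. Fit bidirectional vs DMSO.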

The target in test [6] is Signal transducer and activator of transcription 3 (Homo sapiens) (UniProt P40763). Description: ATG_STAT3_CIS: Attagene CIS-FACTORIAL HepG2 Assay for human Signal Transducer and Activator of Transcription 3 (STAT3) (AID 2282963). Conditions: HepG2, Attagene cis-factorial STAT3 reporter transcription; actives raise or lower the signal. The essentials: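 Endogenous STAT3-responsive cis-element activity was read in transiently transfected HepG2 cells after 24 h treatment. Reporter transcripts were quantified via RT-PCR and capillary electrophoresis, with DMSO as negative control and bidirectional curve fitting.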
Signal transducer and activator of transcription 3 (Homo sapiens), sequence (P40763 whole entry, looked up): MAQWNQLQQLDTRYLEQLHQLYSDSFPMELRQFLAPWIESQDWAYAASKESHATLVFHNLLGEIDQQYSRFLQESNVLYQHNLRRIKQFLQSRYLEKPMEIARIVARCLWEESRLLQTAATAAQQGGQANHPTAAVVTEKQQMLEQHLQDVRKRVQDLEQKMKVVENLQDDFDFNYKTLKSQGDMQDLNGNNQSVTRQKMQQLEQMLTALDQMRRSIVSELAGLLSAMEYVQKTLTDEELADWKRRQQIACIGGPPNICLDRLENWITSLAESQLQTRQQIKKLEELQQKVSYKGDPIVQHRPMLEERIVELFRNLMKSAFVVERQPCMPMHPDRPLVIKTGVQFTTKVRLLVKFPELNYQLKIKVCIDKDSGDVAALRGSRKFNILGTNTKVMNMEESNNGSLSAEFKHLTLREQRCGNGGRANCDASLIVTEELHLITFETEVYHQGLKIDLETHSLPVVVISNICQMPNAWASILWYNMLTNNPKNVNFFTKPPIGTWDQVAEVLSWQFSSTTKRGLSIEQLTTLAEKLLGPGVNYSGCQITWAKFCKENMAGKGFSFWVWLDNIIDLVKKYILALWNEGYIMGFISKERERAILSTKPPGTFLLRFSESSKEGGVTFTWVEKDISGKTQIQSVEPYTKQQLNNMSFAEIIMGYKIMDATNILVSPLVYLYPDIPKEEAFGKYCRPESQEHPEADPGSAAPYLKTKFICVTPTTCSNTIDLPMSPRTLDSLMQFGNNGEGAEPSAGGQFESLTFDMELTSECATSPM

Test [7] can be described thus: ATG_TA_CIS: Attagene CIS-FACTORIAL HepG2 Assay for human TA Basal Promoter (AID 2282964). To be noted: HepG2 Attagene CIS-factorial TA basal promoter reporter; actives raise or lower the signal. In short, it runs like this: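 HepG2 cells transiently transfected with multiple reporter units under cis promoter elements, reporting endogenous transcription factor activity; this endpoint tracks the TA basal promoter as background control. Reporter mRNA after 24 h dosing measured by RT-PCR/capillary electrophoresis; bidirectional fits versus DMSO.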

Test [8] in a line: ATG_TCF_b_cat_CIS: Attagene CIS-FACTORIAL HepG2 Assay for human T-Cell-Factor with beta-catenin (TCF/b-cat) (AID 2282965). To be noted: HepG2 TCF/beta-catenin cis-reporter transcription, actives raise or lower the signal. In short, it runs like this: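 Measured: reporter mRNA in HepG2 transiently transfected with cis-promoter reporter units, 24 h after chemical addition. Fitting was bidirectional, DMSO as negative control.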

Test [9] in a line: ATG_TAL_CIS: Attagene CIS-FACTORIAL HepG2 Assay for human TAL Basal Promoter (AID 2282966).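 Also: background control endpoint measuring basal TAL promoter reporter mRNA not a specific factor.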 Conditions: HepG2 Attagene cis-factorial TAL promoter reporter; actives raise or lower the signal. In short, it runs like this: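 In this cell-based multiplex, HepG2 liver cells bearing cis-promoter reporter constructs are dosed for 24 hours. Total RNA is reverse-transcribed and amplified, labelled fragments are sized by capillary electrophoresis, and signal changes are fitted bidirectionally versus DMSO.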

In test [10] the target is Transcription factor Sp1 (Homo sapiens) (UniProt P08047). Description: ATG_Sp1_CIS: Attagene CIS-FACTORIAL HepG2 Assay for human Specificity Protein 1 (Sp1) (AID 2282961). Conditions: HepG2 Sp1 cis-reporter transcription, actives raise or lower the signal. In short, it runs like this: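 HepG2 cells transiently transfected with multiple reporter transcription units driven by cis-regulatory elements; Sp1-responsive reporter mRNA measured 24 h after dosing by RT-PCR and capillary electrophoresis fluorescence, fitted bidirectionally against DMSO baseline.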
Transcription factor Sp1 (Homo sapiens), sequence (P08047 whole entry, looked up): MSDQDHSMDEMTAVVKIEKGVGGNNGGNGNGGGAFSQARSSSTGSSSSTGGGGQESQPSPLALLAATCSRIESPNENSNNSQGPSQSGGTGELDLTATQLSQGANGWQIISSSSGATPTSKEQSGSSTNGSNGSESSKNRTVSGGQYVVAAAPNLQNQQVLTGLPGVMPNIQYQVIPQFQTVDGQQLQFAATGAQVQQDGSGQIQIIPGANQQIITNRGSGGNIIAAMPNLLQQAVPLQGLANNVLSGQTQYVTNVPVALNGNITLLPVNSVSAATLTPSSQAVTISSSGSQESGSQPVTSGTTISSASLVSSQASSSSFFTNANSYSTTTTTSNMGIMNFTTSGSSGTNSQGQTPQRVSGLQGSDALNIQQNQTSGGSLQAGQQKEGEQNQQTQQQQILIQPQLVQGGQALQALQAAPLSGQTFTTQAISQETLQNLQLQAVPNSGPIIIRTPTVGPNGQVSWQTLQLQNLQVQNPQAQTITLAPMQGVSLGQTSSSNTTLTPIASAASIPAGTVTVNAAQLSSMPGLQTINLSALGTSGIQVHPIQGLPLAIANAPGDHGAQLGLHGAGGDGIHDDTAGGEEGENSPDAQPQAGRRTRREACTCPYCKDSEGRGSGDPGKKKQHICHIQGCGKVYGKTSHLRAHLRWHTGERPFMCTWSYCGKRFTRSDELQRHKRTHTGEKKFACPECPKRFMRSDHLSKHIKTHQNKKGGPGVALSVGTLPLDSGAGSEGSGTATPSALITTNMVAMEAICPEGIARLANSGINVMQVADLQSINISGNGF

Several values for one entry are separate records, joined by “and”; a condition that tells them apart may be missing. Equal values may be shown once. Activity calls are given as the source filed them. The calls were made as follows: active = hit-call score of the fitted dose curve at least 0.9, where 1 is the maximum; inactive = score below 0.9.

Our source for the AC50 and outcome values is PubChem BioAssay (EPA / NIEHS).

On to `COP(=O)(OC)SCn1c(=O)oc2cc(Cl)cnc21`, for which the AC50 in test [1] was 8.16 µM (active); in [8] it was 10 µM (active). For the same molecule, the outcome in test [2], in test [3], in test [4], in [5], in test [6] and in test [7] was inactive. In addition, in [9], the result was inactive.
On to `CSC1=N[C@@](C)(c2ccccc2)C(=O)N1Nc1ccccc1`, for which the AC50 in [1] is 7.44 µM (active); in [2], 19.2 µM (active). For the same molecule, the molecule was classed as inactive in test [3], in [4], in test [10], in test [5], in [6] and in test [7]. Also, in test [9], the outcome was inactive.
Consider `CCOP(=S)(Oc1cnc(C(C)(C)C)nc1)OC(C)C` (stereo not drawn), for which the AC50 in test [1] was 1.84 µM (active); in [3], 13.1 µM (active); in [5], 23.2 µM (active). The call in test [2], in test [4], in test [6], in test [7] and in test [9] was inactive.
With `CC(C)=CC1C(C(=O)OCN2C(=O)C3=C(CCCC3)C2=O)C1(C)C` (stereo not drawn), the AC50 in test [1] was 13.5 µM (active); in test [3], 50 µM (active); in [5], 65.2 µM (active). Further, the molecule was classed as inactive in test [4], in test [6], in [7] and in test [9].
With `CC(COc1ccc(Oc2ccccc2)cc1)Oc1ccccn1` (stereo not drawn), the AC50 in [1] was 13.7 µM (active); in test [2] it was 15.1 µM (active); in test [3], 12.2 µM (active). Further, the call in [4], in test [5], in test [6], in test [7] and in test [9] was inactive.
In the case of `CCOP(=S)(OCC)Oc1cc(C)nc(C(C)C)n1`, the AC50 was 4.15 µM (active) in test [1], 26 µM (active) in test [2] and 21.7 µM (active) in [5]. Also, the molecule was called inactive in [3], in [4], in test [6], in test [7] and in test [9].
Consider `CCOP(=O)(SC(C)CC)N1CCSC1=O` (stereo not drawn), for which, in test [1], the half-maximal activity concentration (AC50) was 22.9 µM (active). Moreover, the outcome in test [2], in [3], in test [4], in test [5], in [6] and in test [7] was inactive. In addition, the result in test [9] was inactive.
Regarding `C#CCC1=C(C)C(OC(=O)C2C(C=C(C)C)C2(C)C)CC1=O` (stereo not drawn), the AC50 is 1.15 µM (active) in [1]; 13.2 µM (active) in test [2]; 82 µM (active) in test [4]; 31 µM (active) in test [5]; 38.7 µM (active) in [8]; 88.4 µM (active) in test [9]. In addition, the molecule was classed as inactive in test [3], in test [6] and in test [7].
For `CCOP(=O)(NC(C)C)Oc1ccc(SC)c(C)c1` (stereo not drawn), the results for the AC50 in test [1], in test [2] and in [5] were 2.73 µM (active), 21.4 µM (active) and 19.6 µM (active), respectively. For the same molecule, the molecule was classed as inactive in [3], in [4], in test [6], in [7] and in test [9].
With `CN(C)[C@@H]1C(=O)C(C(N)=O)=C(O)[C@@]2(O)C(=O)C3=C(O)c4c(O)cccc4[C@@](C)(O)[C@H]3[C@H](O)[C@@H]12`, the AC50 in [1] is 65 µM (active) and 26.5 µM (active) and 34.9 µM (active). Further, the molecule was called inactive in [4], in test [10], in test [5], in test [6], in [7] and in test [8]. The result in [9] was inactive.
As to `Nc1nc(N)nc(NC2CC2)n1`, the call in [1], in [3], in test [4], in test [5], in test [6] and in test [7] was inactive. Further, in [9], the outcome was inactive.
On to `CC(C)N(C(=O)SCC(Cl)=C(Cl)Cl)C(C)C`, for which the values for the AC50 in test [1] and in [5] were 3.05 µM (active) and 29.1 µM (active), respectively. Further, the outcome in test [3], in test [4], in test [6], in [7] and in test [9] was inactive.
As for `S=C1NCCN1`, the molecule was called inactive in test [1], in test [3], in [4], in [10], in test [5] and in test [6]. In addition, the outcome in test [7] and in test [9] was inactive.
For `CC1(C(=O)Nc2ccc(O)c(Cl)c2Cl)CCCCC1`, the AC50 in test [1] was 2.91 µM (active); in test [2], 36.3 µM (active); in [3], 50 µM (active); in test [5] it was 23.1 µM (active). Also, the outcome in test [4], in [6], in [7] and in [9] was inactive.
Turning to `CNC(=O)ON=C(C)SC`, the outcome in test [1], in test [2], in test [3], in [4], in test [5] and in test [6] was inactive. Also, the molecule was called inactive in test [7], in test [8] and in test [9].
On to `O=C(O)c1cc(Oc2ccc(C(F)(F)F)cc2Cl)ccc1[N+](=O)[O-]`, for which the AC50 in [1] is 60 µM (active). Besides, the result in test [3], in [4], in test [10], in test [5], in test [6] and in [7] was inactive. The call in test [8] and in [9] was inactive.
As to `CNC(=O)Oc1cccc2c1OC(C)(C)O2`, the AC50 in test [1] was 40.2 µM (active); in test [2], 50 µM (active). Besides, the outcome in test [4], in test [5], in test [6], in [7] and in test [9] was inactive.
As for `N#CSCSC#N`, the AC50 in test [1] is 1.26 µM (active). Moreover, the result in test [2], in [3], in test [4], in test [5], in test [6] and in [7] was inactive. Further, the molecule was classed as inactive in [9].
As for `CON=C(C(=O)OC)c1ccccc1CON=C(C)c1cccc(C(F)(F)F)c1`, the AC50 in test [1] is 32.1 µM (active); in test [9] it was 13 µM (active). In addition, the outcome in [2], in test [3], in test [4], in test [5], in test [6] and in test [7] was inactive.
